Gal4-VP16 FLuc: inhibits Gal4-VP16 luciferase reporter, ROR gamma counter-screen; Drosophila S2 Gal4-VP16 UAS-luciferase, luminescence, 20 h; Potency, µM (highest dose often 53.6 µM), for inactives: at the highest dose activity, negative = inhibition, most hits filed as inhibitors; actives 3.5% (n = 310,000); AID 2546;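 also: Gal4-VP16 expression switched on by copper sulfate through the metallothionein promoter; nearly all actives have a fitted effect of over 50% in size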
TDP1 inh: TDP1 (human) enzyme inhibition; actives 0.28% (n = 350,000); AID 485290; recombinant TDP1, AlphaScreen DNA substrate cleavage; Potency, µM (series often up to 130 µM), for inactives: at the highest dose activity change, negative = inhibition, usual class: inhibitors; Q9NUW8; also: nearly all actives have a fitted effect of over 40% in size
Target sequence (Q9NUW8 whole entry, looked up): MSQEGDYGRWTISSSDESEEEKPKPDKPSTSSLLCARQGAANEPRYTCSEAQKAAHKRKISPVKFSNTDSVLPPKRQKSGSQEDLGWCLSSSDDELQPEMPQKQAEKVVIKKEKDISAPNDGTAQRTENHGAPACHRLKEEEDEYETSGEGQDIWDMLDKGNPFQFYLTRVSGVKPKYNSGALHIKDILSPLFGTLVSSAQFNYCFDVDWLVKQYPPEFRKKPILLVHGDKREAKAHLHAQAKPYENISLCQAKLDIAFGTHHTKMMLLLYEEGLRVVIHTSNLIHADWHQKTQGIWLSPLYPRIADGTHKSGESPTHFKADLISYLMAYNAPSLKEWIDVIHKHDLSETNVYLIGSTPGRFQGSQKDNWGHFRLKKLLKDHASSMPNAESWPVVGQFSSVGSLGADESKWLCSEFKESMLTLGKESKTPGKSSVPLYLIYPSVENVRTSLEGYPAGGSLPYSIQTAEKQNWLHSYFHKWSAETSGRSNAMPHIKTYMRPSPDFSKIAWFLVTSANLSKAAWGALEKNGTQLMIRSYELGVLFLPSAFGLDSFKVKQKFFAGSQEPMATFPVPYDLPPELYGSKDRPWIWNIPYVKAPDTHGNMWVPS
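AlphaScreen read-out: signal falls as enzyme removes the 3' tyrosine-FITC from a 5'-biotinylated DNA oligo (15 nM, 5 min, RT). Enzyme was E. coli-made recombinant Tdp1 at 1 nM, exposed to compound for 15 min beforehand; beads 10 ug/ml, 10 min.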
RORg inh: inhibitors of mouse ROR gamma transcriptional activity; Drosophila S2 Gal4-RORgamma UAS-luciferase reporter, 20 h; AID 2551; P51450; Potency, µM (highest dose often 53.6 µM), for the others: top-dose activity change, negative = inhibition, hits mostly inhibitors; actives 5.4% (n = 310,000); also: nearly all actives have a fitted effect of over 60% in size
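Luciferase reporter read in Schneider cells carrying Gal4-RORγ (mouse) and UAS-Photinus luciferase; cells given compound 1 h before 700 uM copper sulfate induction, then incubated 20 h at ambient temperature.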
TDP1 cell CPT: DT40-hTDP1 cell growth loss with CPT | AID 686979 | chicken DT40 Tdp1-/-;hTDP1 cells + 20 nM CPT, ATP luminescence, 48 h | actives 12% (n = 420,000) | Potency, µM (top dose mostly 46.2 µM), for inactives: top-dose activity change, negative = growth inhibition, most hits filed as inhibitors; also: nearly all actives have a fitted effect of over 55% in size
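Chicken DT40 Tdp1-/- cells stably complemented with human TDP1 were seeded at 400 cells/well in medium containing 20 nM camptothecin, exposed to pin-transferred compounds, and grown at 37 °C for at least 48 hr. Viability was read as ATP luminescence.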
DT40 TDP1 no CPT: qHTS for Inhibitors of human tyrosyl-DNA phosphodiesterase 1 (TDP1): qHTS in cells in absence of CPT; DT40 Tdp1-/- hTDP1 cells, no CPT, ATP luminescence, 48 h; AID 686978, 2013; Potency, µM (series often up to 46.2 µM), without a hit: top-dose activity change, negative = growth inhibition, usual class: inhibitors; actives 15% (n = 420,000); also: nearly all actives have a fitted effect of over 55% in size
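Compound effects on proliferation are scored in DT40 Tdp1-/-;hTDP1 cells in the absence of CPT. ATP levels (CellTiter-Glo luminescence) are recorded after a ≥48 hr, 37 °C incubation.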
Active calls of the source: *; [ ] = another dose, or the depositor's remark. Only some compounds are listed: those with a hit (about 19% of all), similar ones and a draw of the others. Calls follow the shape of the dose curve; as a rule, active = well fitted curve in the direction sought with a large enough effect; inconclusive = small, poorly fitted or top-dose-only effect, or another doubt; inactive = no such curve, though single readings can be large; an effect the other way counts as inactive or inconclusive. % is scaled to controls: 0 for no effect and ±100 for the full control effect; potency is read from the fitted curve at half-maximal effect.

Screening CC(=O)c1c(C)[nH]c(C(=O)OCC(=O)NCCCc2ccccc2)c1C returned TDP1 inh 0%[56.1 µM], TDP1 cell CPT inconclusive and DT40 TDP1 no CPT inconclusive.
Screening C=C(C)CNC(=S)NNC(=O)CCn1c2cc(Cl)ccc2c2ccc(Cl)cc21 returned Gal4-VP16 FLuc 8.9µM*, TDP1 inh 8%, RORg inh 5µM*, TDP1 cell CPT -31% and DT40 TDP1 no CPT inconclusive.
`O=C(Cc1cc(=O)[nH][nH]1)N/N=C/C=C/c1ccccc1` gave Gal4-VP16 FLuc 3%, TDP1 inh 14%, RORg inh -19%, TDP1 cell CPT inconclusive and DT40 TDP1 no CPT 29µM*.
Screening Cc1ccc(S(=O)(=O)N(C)C[C@@H]2OCCCC[C@H](C)Oc3ccc(NC(=O)Nc4ccc(F)cc4)cc3C(=O)N([C@H](C)CO)C[C@H]2C)cc1 returned TDP1 cell CPT 13µM* and DT40 TDP1 no CPT 7.3µM*.
Screening Cc1nn(-c2ccccc2)c2c1C1(C(=O)N3c4c(cccc41)C(C)CC3(C)C)C(C#N)=C(N)O2 (configuration not stated) returned Gal4-VP16 FLuc -2%, TDP1 inh 8%, RORg inh -18%, TDP1 cell CPT inconclusive and DT40 TDP1 no CPT inconclusive.
`Cc1ccc(S(=O)(=O)N2CCN(Cc3ccccc3Cl)CC2)cc1` gave TDP1 inh -9%[12.3 µM], TDP1 cell CPT inconclusive and DT40 TDP1 no CPT 18µM*.
`COc1cc(C(=O)Nc2ccc(C(N)=O)cc2)c([N+](=O)[O-])cc1OC` gave Gal4-VP16 FLuc -20%, TDP1 inh 11%, RORg inh inconclusive, TDP1 cell CPT 7% and DT40 TDP1 no CPT -1%.
`CCn1c(=O)c2cc(C(=O)N3CCN(c4cccc(Cl)c4)CC3)sc2c2ccccc21` gave TDP1 inh 5%, TDP1 cell CPT 15µM* and DT40 TDP1 no CPT 23µM*.
COc1cc(O)ccc1-c1nc2ccc(Br)cn2c1Nc1ccccc1C was read as TDP1 inh 10%, TDP1 cell CPT 21µM* and DT40 TDP1 no CPT 9.2µM*.
`Cc1ccc(S(=O)(=O)N2C[C@H]3C(=O)C[C@@H](c4ccccc4)N(S(=O)(=O)c4ccccc4)[C@H]3C[C@H]2c2ccccc2)cc1` gave TDP1 cell CPT -19% and DT40 TDP1 no CPT inconclusive.
CCOC(=O)Cc1csc(NC(=O)COc2ccc(C)cc2)n1 was read as Gal4-VP16 FLuc 0%, TDP1 inh 3%, RORg inh -7%, TDP1 cell CPT inconclusive and DT40 TDP1 no CPT inconclusive.
For CCOC(=O)C1CCN(c2nc(C)nc3c2oc2ccccc23)CC1 the results were Gal4-VP16 FLuc 6%, TDP1 inh 6%, RORg inh -4%, TDP1 cell CPT 23µM* and DT40 TDP1 no CPT 23µM*.
For CCOC(=O)C1=NN(c2ccc(Cl)cc2)C(=O)C1 the results were Gal4-VP16 FLuc -4%, RORg inh 23%, TDP1 cell CPT inconclusive and DT40 TDP1 no CPT inconclusive.
O=c1[nH]c2ccc(Cl)cc2c(-c2ccccc2)c1[N+](=O)[O-] was read as Gal4-VP16 FLuc -9%, RORg inh 1.3µM*, TDP1 cell CPT -25% and DT40 TDP1 no CPT -23%.
Screening C[C@H]1CN([C@@H](C)CO)C(=O)Cc2cc(NS(C)(=O)=O)ccc2O[C@@H]1CN(C)Cc1ccc(Cl)c(Cl)c1 returned TDP1 inh 3%, TDP1 cell CPT inconclusive and DT40 TDP1 no CPT -26%.
`COCCNC(=O)[C@@H]1CCCN1S(=O)(=O)c1cccc2cccnc12` gave TDP1 cell CPT -11% and DT40 TDP1 no CPT -14%.
`CC(Nc1nc(-c2ccc(F)cc2)cs1)c1nc2cc(Cl)c(N3CCCCC3)cc2n1CCCO` (configuration not stated) gave TDP1 cell CPT 7.3µM* and DT40 TDP1 no CPT 5.8µM*.
Screening O=S1(=O)c2ccccc2C(O)(c2ccccc2)c2ccccc21 returned TDP1 cell CPT 20% and DT40 TDP1 no CPT -11%.
CCOC(=O)CSc1n[nH]c(NC(=O)CC)n1 was read as Gal4-VP16 FLuc -3%, RORg inh 16%, TDP1 cell CPT -5% and DT40 TDP1 no CPT 6%.
`Cc1ccc(F)c(NC(=O)c2cncn2-c2ccccc2)c1` gave Gal4-VP16 FLuc 2%, TDP1 inh -1%, RORg inh -5%, TDP1 cell CPT 1% and DT40 TDP1 no CPT -3%.
For Cn1c(-c2cccs2)[n+](C)c2ccccc21 the results were Gal4-VP16 FLuc -22%, TDP1 inh 4%, RORg inh 26%, TDP1 cell CPT inconclusive and DT40 TDP1 no CPT 18µM*.
For Cc1ccc(NC2=CC(=O)c3sc(C)nc3C2=O)cc1 the results were Gal4-VP16 FLuc 2.5µM*, TDP1 inh 17% and RORg inh 2.2µM*.
Cc1ccn2c(NC3CCCCC3)c(C)nc2c1 was read as Gal4-VP16 FLuc inconclusive, TDP1 inh 1%, RORg inh 13µM*, TDP1 cell CPT inconclusive and DT40 TDP1 no CPT -14%.
Screening Cc1ccc(OC(=O)CCC(=O)Nc2ccc(C)c(C)c2)cc1 returned TDP1 cell CPT -13% and DT40 TDP1 no CPT 0%.
CC(=O)Nc1ccc(S(=O)(=O)NCC(=O)OCC(=O)c2cc(C)n(-c3ccc4c(c3)OCO4)c2C)cc1 was read as Gal4-VP16 FLuc -8%, TDP1 inh 6%, RORg inh 1%, TDP1 cell CPT -12% and DT40 TDP1 no CPT 8.2µM*.
Screening FC(F)(F)c1ccccc1-c1nc(-c2ccncc2)no1 returned Gal4-VP16 FLuc 3%, RORg inh 29%, TDP1 cell CPT -10% and DT40 TDP1 no CPT -23%.
`CC(=O)c1ccc(N2CCN(C(=O)c3ccc(Cn4c(=S)[nH]c5ccc(N6CCOCC6)cc5c4=O)cc3)CC2)cc1` gave Gal4-VP16 FLuc 25%, TDP1 inh 2%, RORg inh -8%, TDP1 cell CPT 3.3µM* and DT40 TDP1 no CPT 2.6µM*.
